The panel holds about 79,000 compounds, 15% with a hit somewhere; the sample as a whole holds those more often. Activity calls are given as the source filed them. Rule as the data show it: active = growth inhibition above about 70%; inactive = the rest.
Tests used:
[1] = NCI Yeast Anticancer Drug Screen. Data for the mec2-1 strain (AID 157); conditions: S. cerevisiae mec2-1 strain, stronger effect = higher value
Summary of the method: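 Readout is yeast growth inhibition, normalised to vehicle-treated controls, in the mec2-1 strain exposed to compound.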

[2] = NCI Yeast Anticancer Drug Screen. Data for the rad14 strain (AID 159);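 also: 0% = growth of vehicle-treated control cultures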; conditions: S. cerevisiae rad14 strain growth inhibition, stronger effect = higher value
Summary of the method: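 Inhibition of growth is reported for a repair-deficient yeast mutant following compound treatment, calculated relative to cultures that received vehicle.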

[3] = NCI Yeast Anticancer Drug Screen. Data for the sgs1 mgt1 strain (AID 161);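 also: 0% = growth of cultures given vehicle only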; conditions: S. cerevisiae sgs1 mgt1 strain, stronger effect = higher value
Summary of the method: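 Yeast cells carrying a defined DNA-repair defect were exposed to test compounds. Growth inhibition was measured relative to vehicle-treated controls.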

[4] = NCI Yeast Anticancer Drug Screen. Data for the CLN2oe strain (AID 163);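 also: 0% = growth of vehicle-only control cultures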; conditions: S. cerevisiae CLN2oe strain, stronger effect = higher value
Summary of the method: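 Values reflect how much compound exposure reduced yeast growth, referenced to vehicle-exposed cells. Assay organism is a strain with a defined genetic change affecting cell-cycle control.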

[5] = NCI Yeast Anticancer Drug Screen. Data for the cln2 rad14 strain (AID 165);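 also: 0% = growth equal to vehicle treated cultures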; conditions: S. cerevisiae cln2 rad14 strain, stronger effect = higher value
Summary of the method: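 Relative to vehicle controls, growth inhibition of compound-treated cln2 rad14 yeast was recorded.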

[6] = NCI Yeast Anticancer Drug Screen. Data for the bub3 strain (AID 167); conditions: S. cerevisiae bub3 mutant strain, stronger effect = higher value
Summary of the method: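 Mutant yeast screening strain plus compound; vehicle-treated cultures serve as the 0% inhibition reference.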

[7] = NCI Yeast Anticancer Drug Screen. Data for the wt2 strain (AID 169); conditions: S. cerevisiae wt2 strain growth inhibition, stronger effect = higher value
Summary of the method: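 Values express reduction in yeast growth under compound treatment, referenced to vehicle-treated cells.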

[8] = NCI Yeast Anticancer Drug Screen. Data for the mlh1 strain (AID 171);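 also: 0% = growth of vehicle-treated control cultures of the same strain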; conditions: S. cerevisiae mlh1 strain growth inhibition, stronger effect = higher value
Summary of the method: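 Steps: expose the defined-mutant yeast strain to compound; expose a parallel culture to vehicle; measure growth; express compound effect as inhibition relative to the vehicle culture.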

[9] = NCI Yeast Anticancer Drug Screen. Data for the sgs1 strain (AID 173);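 also: 0% = growth of vehicle-only control cultures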; conditions: S. cerevisiae sgs1 mutant, stronger effect = higher value
Summary of the method: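 Treat defined-mutant yeast with compound; measure growth; calculate inhibition relative to vehicle-treated cells.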

[10] = NCI Yeast Anticancer Drug Screen. Data for the mlh1 rad18 strain (AID 175); conditions: S. cerevisiae mlh1 rad18 strain growth inhibition, stronger effect = higher value
Summary of the method: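 Test agents were incubated with a yeast strain of defined genotype (DNA damage repair defect). Inhibition of growth was derived by comparison with vehicle-exposed cultures.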

[11] = NCI Yeast Anticancer Drug Screen. Data for the rad18 strain (AID 177); conditions: S. cerevisiae rad18 mutant growth inhibition, stronger effect = higher value
Summary of the method: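 A genetically defined yeast mutant impaired in DNA damage repair was treated with test compounds, then its growth was measured against cultures receiving vehicle alone.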

[12] = NCI Yeast Anticancer Drug Screen. Data for the rad52 strain (AID 147);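 also: 0% = growth of vehicle-treated control cultures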; conditions: S. cerevisiae rad52 mutant growth inhibition, stronger effect = higher value
Summary of the method: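 Screen used a yeast mutant impaired in DNA repair. After compound exposure, growth was measured. Values reflect inhibition compared with vehicle-treated cells.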

[13] = NCI Yeast Anticancer Drug Screen. Data for the wt1 strain (AID 149);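 also: 0% = growth of vehicle-treated wt1 cultures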; conditions: S. cerevisiae wt1 strain (SPY 50644) growth inhibition, stronger effect = higher value
Summary of the method: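 Each compound is tested on wt1 yeast and the loss of growth versus vehicle gives the inhibition value.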

[14] = NCI Yeast Anticancer Drug Screen. Data for the rad50EPP+ strain (AID 151);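 also: 0% = growth of vehicle-treated control cultures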; conditions: S. cerevisiae rad50 mutant strain, stronger effect = higher value
Summary of the method: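 Exposing the rad50EPP+ strain to each compound, growth was compared with vehicle-only cultures to give inhibition.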

[15] = NCI Yeast Anticancer Drug Screen. Data for the mgt1 strain (AID 153); conditions: S. cerevisiae mgt1 mutant growth inhibition, stronger effect = higher value
Summary of the method: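 Genetically defined yeast (mgt1) treated with compound; inhibition of growth expressed against vehicle-treated controls.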

[16] = NCI Yeast Anticancer Drug Screen. Data for the rad50 strain (AID 155);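 also: 0% = growth of vehicle-only cultures of the same strain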; conditions: S. cerevisiae rad50 strain growth inhibition, stronger effect = higher value
Summary of the method: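 Vehicle-treated cultures provide the reference for the growth inhibition reported for compound-exposed, repair-deficient yeast.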

[17] = at 5.0 µM (retest, dose inferred, filed as 0.5)
[18] = at 50.0 µM (retest, dose inferred, filed as 5.0)

Measured: growth inhibition

O=c1c2ccccc2nc(-c2ccc(Cl)cc2)n1O
inactive: [1]; [17] 10% | [3]; [17] 46% | [4]; at 1.2 µM 21% | [4]; at 3.7 µM 26% | [4]; at 11.0 µM 66% | [5]; [17] -23% | [6]; at 1.2 µM 62% | [6]; [17] 23% | [10]; [17] 48%
active: [1]; at 11.0 µM 83% | [1]; at 33.0 µM 84% | [1]; [18] 97% | [1]; at 50.0 µM 96.7% | [1]; at 100.0 µM 88% | [2]; at 1.2 µM 98% | [2]; at 3.7 µM 98% | [2]; at 11.0 µM 98% | [2]; at 33.0 µM 98% | [2]; at 100.0 µM 98% | [3]; [18] 98% | [3]; at 50.0 µM 96.7% | [4]; at 33.0 µM 73% | [4]; at 100.0 µM 71% | [5]; [18] 84% | [5]; at 50.0 µM 87.8% | [6]; at 3.7 µM 75% | [6]; at 11.0 µM 78% | [6]; at 33.0 µM 82% | [6]; [18] 97% | [6]; at 50.0 µM 87.5% | [6]; at 100.0 µM 72% | [7]; at 1.2 µM 92% | [7]; at 3.7 µM 96% | [7]; at 11.0 µM 96% | [7]; at 33.0 µM 96% | [7]; at 100.0 µM 96% | [8]; at 1.2 µM 72% | [8]; at 3.7 µM 90% | [8]; at 11.0 µM 93% | [8]; at 33.0 µM 92% | [8]; at 100.0 µM 94% | [9]; at 1.2 µM 96% | [9]; at 3.7 µM 96% | [9]; at 11.0 µM 97% | [9]; at 33.0 µM 96% | [9]; at 100.0 µM 95% | [10]; [18] 98% | [10]; at 50.0 µM 96.1% | [11]; at 1.2 µM 94% | [11]; at 3.7 µM 96% | [11]; at 11.0 µM 97% | [11]; at 33.0 µM 96% | [11]; at 100.0 µM 95%

O=C(C#Cc1ccccc1)Nc1ccccc1
inactive: [12]; at 1.2 µM -14% | [12]; at 3.7 µM -11% | [12]; at 11.0 µM -7% | [12]; at 33.0 µM 23% | [13]; at 1.2 µM -1% | [13]; at 3.7 µM -10% | [13]; at 11.0 µM -6% | [13]; at 33.0 µM 6% | [14]; at 1.2 µM -4% | [14]; at 3.7 µM 4% | [14]; at 11.0 µM 37% | [15]; at 1.2 µM -5% | [15]; at 3.7 µM -10% | [15]; at 11.0 µM -4% | [15]; at 33.0 µM 58% | [16]; at 1.2 µM -20% | [16]; at 3.7 µM -25% | [16]; [17] -147% | [16]; at 11.0 µM -17% | [16]; at 33.0 µM 52% | [16]; [18] 20% | [16]; at 50.0 µM 45.8% | [1]; at 1.2 µM -9% | [1]; at 3.7 µM -7% | [1]; [17] -48% | [1]; at 11.0 µM -8% | [1]; at 33.0 µM -2% | [1]; [18] -29% | [1]; at 50.0 µM 33.6% | [2]; at 1.2 µM -3% | [2]; at 3.7 µM -9% | [2]; at 11.0 µM 4% | [2]; at 33.0 µM 67% | [3]; [17] -57% | [3]; [18] 67% | [3]; at 50.0 µM 64.7% | [4]; at 1.2 µM -10% | [4]; at 3.7 µM -13% | [4]; at 11.0 µM -14% | [4]; at 33.0 µM -5% | [5]; [17] -64% | [5]; [18] -42% | [5]; at 50.0 µM -13.2% | [6]; at 1.2 µM -10% | [6]; at 3.7 µM -7% | [6]; [17] -74% | [6]; at 11.0 µM -7% | [6]; at 33.0 µM 24% | [6]; [18] -6% | [6]; at 50.0 µM 15.4% | [7]; at 1.2 µM -9% | [7]; at 3.7 µM -4% | [7]; at 11.0 µM 19% | [8]; at 1.2 µM -15% | [8]; at 3.7 µM -12% | [8]; at 11.0 µM -9% | [9]; at 1.2 µM -9% | [9]; at 3.7 µM -3% | [9]; at 11.0 µM 33% | [10]; [17] -149% | [10]; [18] -10% | [10]; at 50.0 µM 38.9% | [11]; at 1.2 µM -9% | [11]; at 3.7 µM -12% | [11]; at 11.0 µM -9% | [11]; at 33.0 µM 8%
active: [12]; at 100.0 µM 97% | [13]; at 100.0 µM 95% | [14]; at 33.0 µM 70% | [14]; at 100.0 µM 92% | [15]; at 100.0 µM 97% | [16]; at 100.0 µM 97% | [1]; at 100.0 µM 80% | [2]; at 100.0 µM 97% | [4]; at 100.0 µM 94% | [6]; at 100.0 µM 97% | [7]; at 33.0 µM 90% | [7]; at 100.0 µM 99% | [8]; at 33.0 µM 72% | [8]; at 100.0 µM 98% | [9]; at 33.0 µM 88% | [9]; at 100.0 µM 99% | [11]; at 100.0 µM 94%

CN(C)CC1=Nc2cccc3cccc(c23)N1
active: [15]; at 100.0 µM 87% | [16]; at 50.0 µM 90.8% | [16]; at 100.0 µM 79% | [1]; at 50.0 µM 87.4% | [1]; at 100.0 µM 85% | [2]; at 100.0 µM 88% | [3]; at 50.0 µM 88.6% | [6]; at 50.0 µM 90% | [6]; at 100.0 µM 85% | [8]; at 100.0 µM 87% | [10]; at 50.0 µM 90.2% | [11]; at 100.0 µM 70%
inactive: [12]; at 1.2 µM -4% | [12]; at 3.7 µM -6% | [12]; at 11.0 µM -10% | [12]; at 33.0 µM 2% | [12]; at 100.0 µM 60% | [13]; at 1.2 µM 2% | [13]; at 3.7 µM -5% | [13]; at 11.0 µM -6% | [13]; at 33.0 µM -4% | [13]; at 100.0 µM 21% | [14]; at 1.2 µM -2% | [14]; at 3.7 µM -3% | [14]; at 11.0 µM -2% | [14]; at 33.0 µM -8% | [14]; at 100.0 µM 13% | [15]; at 1.2 µM -9% | [15]; at 3.7 µM -1% | [15]; at 11.0 µM -7% | [15]; at 33.0 µM 9% | [16]; at 1.2 µM -7% | [16]; at 3.7 µM 1% | [16]; [17] -17% | [16]; at 11.0 µM 4% | [16]; at 33.0 µM 51% | [16]; [18] 30% | [1]; at 1.2 µM -3% | [1]; at 3.7 µM -3% | [1]; [17] -12% | [1]; at 11.0 µM -5% | [1]; at 33.0 µM 3% | [1]; [18] 17% | [2]; at 1.2 µM -2% | [2]; at 3.7 µM 0% | [2]; at 11.0 µM 1% | [2]; at 33.0 µM 51% | [3]; [17] -21% | [3]; [18] 41% | [4]; at 1.2 µM -4% | [4]; at 3.7 µM -8% | [4]; at 11.0 µM 5% | [4]; at 33.0 µM 3% | [4]; at 100.0 µM 61% | [5]; [17] -39% | [5]; [18] -16% | [5]; at 50.0 µM 6.8% | [6]; at 1.2 µM -5% | [6]; at 3.7 µM -4% | [6]; [17] -26% | [6]; at 11.0 µM -3% | [6]; at 33.0 µM 17% | [6]; [18] 58% | [7]; at 1.2 µM -2% | [7]; at 3.7 µM -5% | [7]; at 11.0 µM -6% | [7]; at 33.0 µM 10% | [7]; at 100.0 µM 64% | [8]; at 1.2 µM 0% | [8]; at 3.7 µM -12% | [8]; at 11.0 µM -5% | [8]; at 33.0 µM 24% | [9]; at 1.2 µM -1% | [9]; at 3.7 µM -5% | [9]; at 11.0 µM -5% | [9]; at 33.0 µM 7% | [9]; at 100.0 µM 68% | [10]; [17] -32% | [10]; [18] 46% | [11]; at 1.2 µM -3% | [11]; at 3.7 µM -20% | [11]; at 11.0 µM -14% | [11]; at 33.0 µM 1%

From PubChem BioAssay (NCI)
